Assay results: PubChem BioAssay AID651814 (National Center for Advancing Translational Sciences (NCATS), 2012)
In all, about 2,100 compounds went through this assay and about 590 (28%) were called active. Roughly 42% stayed inconclusive and do not appear here. The call rests on the fitted dose curve; in most records, active means well fitted inhibition curve with a large enough effect; inconclusive means small, poorly fitted or top-dose-only effect; inactive means flat fitted curve, though single readings scatter. The list shows a part of the results.
Further: nearly all actives have a fitted effect of over 70% in size.
Potency means the concentration at half of the fitted maximal effect.
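Wherever max response is given: % of control where 0% means no effect; active compounds raise eYFP fluorescence by blocking Vif-driven A3F loss.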

What follows are compounds tested against DNA dC->dU-editing enzyme APOBEC-3F (Homo sapiens) (UniProt Q8IUX4) (assay: qHTS for inhibitors of Vif-A3F interactions: Cherry picks). Conditions: HeLa A3F-eYFP + Vif (tagged APOBEC3F with the HIV-1 protein that degrades it), eYFP fluorescence, 24 h.
Sequence of DNA dC->dU-editing enzyme APOBEC-3F (Homo sapiens) (Q8IUX4 whole entry, looked up): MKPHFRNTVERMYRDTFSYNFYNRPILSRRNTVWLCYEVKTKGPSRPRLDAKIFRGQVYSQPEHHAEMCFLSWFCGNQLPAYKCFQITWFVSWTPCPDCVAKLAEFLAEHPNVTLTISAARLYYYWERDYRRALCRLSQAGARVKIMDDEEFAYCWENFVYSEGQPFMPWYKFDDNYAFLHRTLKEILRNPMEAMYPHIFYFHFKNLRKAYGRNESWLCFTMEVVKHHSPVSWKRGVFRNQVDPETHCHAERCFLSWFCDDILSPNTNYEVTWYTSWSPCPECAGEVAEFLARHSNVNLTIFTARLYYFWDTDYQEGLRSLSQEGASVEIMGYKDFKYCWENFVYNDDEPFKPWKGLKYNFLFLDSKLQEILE
Summary of the method: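 HeLa cells stably expressing A3F-eYFP plus Vif, cultured overnight, then exposed to compounds at several concentrations for 24 h at 37 deg C. Reduced Vif-driven degradation read as rising eYFP fluorescence (488 nm ex/500-530 nm em) by laser-scanning cytometry; MG132 as positive control.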
CC1C/C(=N\NC(N)=S)c2cc(Cl)ccc2S1 (stereo unspecified) was tested, and the max response was -5.07% (inactive).
For CCOc1ccc(Br)cc1C1C(C(=O)OC)=C(N)Oc2cc(N(C)C)ccc21 (stereo unspecified), the max response was -21.7% (inactive).
For C/C(CCc1ccc2c(c1)OCO2)=N\NC(=S)NC(C)C, the max response was -2.82% (inactive).
For O=C1c2ccccc2C(=O)c2c(/C=C/N3CCCCC3)ccnc21, the Potency was 20.6 µM (active).
For CCCN(CCC)c1ccc(/C=C/c2ccnc3ccccc23)cc1, the Potency was 7.31 µM (active).
For CCOC(=O)c1c(Nc2ccc(Cl)cc2)sc(/C=C2\C=Nc3ccccc32)c1O, the Potency was 14.6 µM (active).
With CN(C)c1ccc(/C=C/c2cc(N(C)C)nc3ccccc23)cc1 the Potency was 9.2 µM (active).
O=C(Cn1c(=O)n(Cc2ccco2)c(=O)c2sc3ccccc3c21)Nc1ccccc1C(F)(F)F was tested, and the Potency was 14.6 µM (active).
For Cc1cccc(-n2c(N)c(-c3nc4ccccc4n3C)c3nc4ccccc4nc32)c1, the max response was -0.799% (inactive).
In the case of COC(=O)c1c(-c2ccccc2Cl)noc1/C=C/N(C)C, the max response is reported as 2.98% (inactive).
In the case of O=[N+]([O-])c1ccc(N/N=C\c2cccn2-c2ccccc2)nc1, the Potency is reported as 14 µM (active).
With Cn1c(N)c(-c2ccccc2)c2ccc([N+](=O)[O-])cc2c1=O the Potency was 4.98 µM (active).
For CCn1c(SCC(=O)Nc2cccc(O)c2)nc2c1c(=O)n(C)c(=O)n2C, the max response was 0.997% (inactive).
In the case of CCOCCCNC(=O)/C(C#N)=C/c1ccc([N+](=O)[O-])o1, the Potency is reported as 16.4 µM (active).
In the case of Cn1cccc1/C=C1\CC(C(C)(C)C)C/C(=C\c2cccn2C)C1=O (stereo unspecified), the Potency is reported as 4.11 µM (active).
With O=C(NC1CC1)c1cccc2c1C(=O)c1ccc(N3CCC(Cc4ccccc4)CC3)cc1S2(=O)=O the Potency was 20.6 µM (active).
CC1(C)CCN2CCC(C)(C)c3c(O)ccc1c32 was tested, and the Potency was 14 µM (active).
With CCN(CC)c1ccc(/C=C(/C#N)c2nc3ccccc3[nH]2)c(OC(C)C)c1 the Potency was 2.06 µM (active).
For CCc1ccc(NC(=O)/C(C#N)=C/c2cc3ccc(C)cc3nc2N2CCOCC2)cc1, the Potency was 14.6 µM (active).
Cc1cccc(C(=O)Nc2nnc(C3=COCCO3)o2)c1 was tested, and the max response was 0.472% (inactive).
N#C/C(=C/c1ccc(N2CCOCC2)o1)c1ccc(Cl)cc1 was tested, and the Potency was 4.61 µM (active).
COc1ccc(-c2cnc3c(NC=O)cc(-c4ccoc4)cn23)cc1OC was tested, and the Potency was 11.2 µM (active).
In the case of COCCCNC(=S)N/N=C/c1ccc(OC)cc1, the max response is reported as -0.494% (inactive).
For COc1cc2nc(SCC(=O)NCc3ccco3)n(Cc3ccc(Cl)cc3)c(=O)c2cc1OC, the Potency was 8.2 µM (active).
With Cc1ccc2nc(/C(C#N)=C\c3ccc([N+](=O)[O-])o3)[nH]c2c1 the Potency was 3.26 µM (active).
For COc1ccc(C(=O)c2cc([N+](=O)[O-])ccc2N2CCCC2)cc1, the max response was -19.8% (inactive).
In the case of N#C/C(=C/c1ccc(N2CCOCC2)o1)C(=O)NC1CCCCC1, the Potency is reported as 16.4 µM (active).
For O=C(COc1ccccc1)NC(=S)Nc1cccc2c(O)cccc12, the max response was -15.7% (inactive).
For Cc1nonc1NC(=O)CSc1nc2c(C)cccc2cc1C#N, the Potency was 18.4 µM (active).
For O=c1c2ccccc2sc2ccc(NCCCN3CCOCC3)cc12, the Potency was 20.6 µM (active).
In the case of CC1=CC(C)(C)NC(=S)N1c1ccc2ccccc2c1, the max response is reported as 1.72% (inactive).
In the case of CC(=O)n1c2ccccc2c2nc3ccccc3nc21, the Potency is reported as 11.6 µM (active).
In the case of COc1cc(C(=O)Nc2nnc(Cc3ccccc3)s2)cc(OC)c1OC, the max response is reported as -23.2% (inactive).
In the case of Clc1ccccc1Cn1c(/C=C/c2ccco2)nc2ccccc21, the max response is reported as -8.9% (inactive).
In the case of N#C/C(=C\c1ccc(-c2ccc(F)cc2F)o1)c1nc2ccccc2[nH]1, the Potency is reported as 20.6 µM (active).
In the case of O=C(/C=C/c1ccncc1)c1cc(Cl)ccc1O, the max response is reported as 3.83% (inactive).
In the case of CCOc1cc(Br)cc(/C=C2\SC(=Nc3ccccc3)NC2=O)c1O, the max response is reported as -27.7% (inactive).
For Nc1c(C(=O)N/N=C/c2ccccc2Cl)oc2nc(-c3ccccc3)cc(-c3ccco3)c12, the Potency was 2.91 µM (active).
For CCc1ccc2c(c1)NC(=O)C2(C)Cc1ccccc1Cl (stereo unspecified), the max response was -19.4% (inactive).
With Cc1cc(-c2nc(C)c(C(=O)NN)s2)no1 the max response was -13.4% (inactive).
With Cc1ccc(NC(=O)/C(C#N)=C\c2ccc(-c3ccc(Cl)cc3)o2)c(C)c1 the Potency was 7.31 µM (active).
With C=CCSc1nc2sc3c(c2c(=O)n1CC)CCC3 the max response was -3.63% (inactive).
For CC1(C)Cc2ccccc2C2CC(O)C(=O)N21 (stereo unspecified), the max response was -21.2% (inactive).
In the case of Cc1cc(N2CCN(C)CC2)ccc1NC(=O)c1c2c(nc3ccccc13)CCN(Cc1ccccc1)C2, the max response is reported as -29.2% (inactive).
With COc1cc(/C=C(\C#N)c2nc3ccccc3[nH]2)ccc1O the max response was 6% (inactive).
With CCC(=O)Nc1nc2ccc(NC(=O)c3cc(OC)c(OC)c(OC)c3)cc2s1 the max response was -4.22% (inactive).
In the case of Cc1cc(N(C)C)c(C)cc1/C=C/c1ccnc2ccccc12, the Potency is reported as 18.4 µM (active).
CC(=O)c1ccc2cccc3c2c1N=CN3C was tested, and the Potency was 15.8 µM (active).
In the case of COc1ccccc1N1C(=O)c2cccc3c(C(=O)O)ccc(c23)C1=O, the max response is reported as 1.5% (inactive).
In the case of Cc1ccc(CN(C(=O)c2ccccc2F)c2ccccn2)o1, the max response is reported as -5.38% (inactive).
CC(=O)Oc1cccc(N2C(=O)c3cccc4c([N+](=O)[O-])ccc(c34)C2=O)c1 was tested, and the Potency was 14 µM (active).
In the case of CCN(CC)c1ccc(C=NNc2ccc([N+](=O)[O-])cn2)cc1, the max response is reported as -25.4% (inactive).
With CN1C(=S)N(c2cccnc2)C(=O)/C1=C\c1ccc(N(C)C)cc1 the Potency was 15.8 µM (active).
For CCc1cc[n+](-c2nc3ccccc3nc2[N-]S(=O)(=O)c2ccc(Br)s2)cc1, the Potency was 23.1 µM (active).
For CCN(CC)c1ccc(NC(=O)CSc2nc(C3CC3)nc3ccccc23)cc1C, the max response was -22.1% (inactive).
CN(C)c1ccc(/C=C/c2ccnc3ccc(N)cc23)cc1 was tested, and the Potency was 20.6 µM (active).
With Cc1cccc2cc3c(N)c(C(=O)N4CCOCC4)sc3nc12 the Potency was 7.31 µM (active).
In the case of CC(C)n1cnc2c(NCc3ccccc3)cc(N[C@H](C)CO)cc21, the Potency is reported as 12.5 µM (active).
O=C(Cn1ncc(Cl)c(Cl)c1=O)N1CCN(S(=O)(=O)c2ccc3ccccc3c2)CC1 was tested, and the max response was -29% (inactive).
With COc1ccccc1OCC(=O)N/N=C/C=C/c1ccc([N+](=O)[O-])o1 the Potency was 10.3 µM (active).
O=C(CN1C(=O)CSc2ncccc21)Nc1cccc(Cl)c1 was tested, and the max response was -15.2% (inactive).
CN(C)c1ccc(/C=C(\C#N)c2nc3ccccc3c(=O)[nH]2)cc1 was tested, and the Potency was 0.731 µM (active).
O=C1S/C(=C/c2ccc(N3CCOCC3)o2)C(=O)N1Cc1c(F)cccc1Cl was tested, and the Potency was 2.5 µM (active).
O=[N+]([O-])c1ccc(N/N=C/c2c[nH]c3ccccc23)c(S(=O)(=O)Nc2ccc(Cl)cc2)c1 was tested, and the Potency was 18.4 µM (active).
For CC(C)(C)C(=O)Nc1sc2c(c1C#N)CCN(Cc1ccccc1)C2, the max response was -17.1% (inactive).
For CCN(CC)c1ccc(/C=C/c2cc(-c3ccccc3)c3ccccc3n2)cc1, the Potency was 5.59 µM (active).
In the case of CCN(C)c1ccc(/C=C/c2ccnc3ccccc23)cc1, the Potency is reported as 13 µM (active).
COc1cc2c3nnc(-c4ccc(F)cc4)c-3cn(Cc3ccc(C)cc3)c2cc1OC was tested, and the Potency was 9.94 µM (active).
For CCNc1ccc(Br)cc(C(=O)/C=C/c2ccc3c(c2)OCO3)c1=O, the Potency was 18.4 µM (active).
CN(C)c1ccc(Nc2nc3ccccc3n3nnnc23)cc1 was tested, and the max response was -2.05% (inactive).
For Cc1ccc2c(c1)Sc1c(ccc3ccccc13)N2, the Potency was 16.4 µM (active).
In the case of COc1cc(/C=C2\SC(=S)N(NC(=O)c3ccccc3O)C2=O)ccc1O, the max response is reported as -22.7% (inactive).
In the case of CCCCN1C(=O)C2Cc3c([nH]c4ccccc34)CN2C1=S (stereo unspecified), the Potency is reported as 15.8 µM (active).
In the case of CN1/C(=C/C=C(/C#N)C(N)=O)C(C)(C)c2ccccc21, the Potency is reported as 6.27 µM (active).
For COc1ccc(NC(=S)Nc2ncccc2C)c(OC)c1, the max response was 0.806% (inactive).
In the case of CCOc1ccc(C2CC(c3c(O)c4ccccc4oc3=O)=NN2c2ccccc2)cc1OC (stereo unspecified), the Potency is reported as 13 µM (active).
With CC(=O)c1cc(NC(=O)c2ccc(C)cc2)c(=O)oc1/C=C/N(C)C the Potency was 20.6 µM (active).
In the case of COC(=O)Cn1c(C)c(/C=C/c2cc[n+](C)cc2)c2ccccc21, the Potency is reported as 18.4 µM (active).
In the case of CN(C)c1ccc(/C=C/c2ccnc3ccccc23)cc1O, the Potency is reported as 11.6 µM (active).
In the case of CCn1cc(/C=C/c2cc[n+](C)cc2)c2ccccc21, the Potency is reported as 0.79 µM (active).
Cc1ccc2c(Cl)c(C)c(N3CCCC3)nc2n1 was tested, and the max response was 1.73% (inactive).
With COCc1cc(C)nc(SCC(=O)Nc2ccc3[nH]c(=O)[nH]c3c2)c1C#N the max response was 0.302% (inactive).
With Cc1cccc(NC(=O)/C=C/c2ccc([N+](=O)[O-])s2)c1 the Potency was 3.26 µM (active).
In the case of COc1cc(/C=C/C(=O)c2ccc3c(c2)OCCO3)cc(Br)c1OCC(=O)N(C)C, the Potency is reported as 15.8 µM (active).
In the case of COc1cccc(N=C2NC(=O)/C(=C/c3cc([N+](=O)[O-])ccc3O)S2)c1, the max response is reported as -16.1% (inactive).
For Cc1[nH]c2ccccc2c1/C=C/c1ccc2ccccc2n1, the Potency was 7.31 µM (active).
For CCN(CC)c1ccc(/C=N/NC(=S)NC)c(O)c1, the max response was -6.91% (inactive).
With Cc1cccc2cc3c(N)c(C(=O)Nc4ccc(N5CCOCC5)cc4)sc3nc12 the Potency was 11.2 µM (active).
With COc1cc(/C=N/Nc2ccc(Cl)nn2)cc(OC)c1O the max response was 2.03% (inactive).
CCOc1ncccc1C(=O)OCc1ccc(C(=O)OC)cc1 was tested, and the max response was -26.7% (inactive).
For COCCCNc1nc2ccccc2nc1NS(=O)(=O)c1ccccc1, the max response was -2.62% (inactive).
